# Reference: the supplement of paper PMC3334620
# In all, about 33,000 sequences were measured (“E-score (-0.5 to 0.5)”: median about -0.032, highest 2% from about 0.36 on). What follows is part of a selection rich in the highest values, with near analogues and random picks from the rest.
# Biological target: T1, Sko1 (UniProt Q02100)
# T1 sequence: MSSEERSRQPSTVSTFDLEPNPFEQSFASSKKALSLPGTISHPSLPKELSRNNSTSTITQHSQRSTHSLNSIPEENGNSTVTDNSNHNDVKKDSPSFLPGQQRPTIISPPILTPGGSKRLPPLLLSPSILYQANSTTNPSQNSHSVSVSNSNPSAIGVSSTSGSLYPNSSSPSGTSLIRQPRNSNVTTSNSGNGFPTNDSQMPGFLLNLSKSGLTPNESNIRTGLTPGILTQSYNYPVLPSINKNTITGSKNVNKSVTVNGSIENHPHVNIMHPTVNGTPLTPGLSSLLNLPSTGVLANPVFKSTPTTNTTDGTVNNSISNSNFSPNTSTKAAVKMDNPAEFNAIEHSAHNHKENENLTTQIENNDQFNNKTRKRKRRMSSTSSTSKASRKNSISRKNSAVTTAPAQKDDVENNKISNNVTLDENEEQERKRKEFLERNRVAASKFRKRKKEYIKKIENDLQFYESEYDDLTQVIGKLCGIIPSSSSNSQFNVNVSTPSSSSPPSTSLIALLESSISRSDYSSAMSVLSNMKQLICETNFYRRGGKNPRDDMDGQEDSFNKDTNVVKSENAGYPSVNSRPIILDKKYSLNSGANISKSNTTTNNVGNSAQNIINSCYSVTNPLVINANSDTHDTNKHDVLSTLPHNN
# Test: PBM E-score (8-mer binding enrichment) (E-score (-0.5 to 0.5)); higher = stronger / more preferred TF binding
# Conditions: protein concentration: 200 nM; construct: GST-full length
# Description: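 Universal 'all 10-mer' protein binding microarrays (Agilent AMADID 015681) probed with GST-tagged S. cerevisiae TFs (full-length or DBD) made by in vitro transcription/translation (PURExpress), about 100-200 nM. Bound TF was detected with fluorescent anti-GST. Each ungapped 8-mer (which stands for itself and its reverse complement) is scored by the PBM enrichment score (E-score), a modified Wilcoxon-Mann-Whitney statistic from -0.5 to +0.5, computed with the Universal PBM Analysis Suite. Scale: above 0.35 generally sequence-specific binding.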
row,Sequence,PBM E-score
1,ATGGCTCC,-0.249
2,GACTCTGA,-0.104
3,CGTAATCC,0.405
4,CATCATAA,0.299
5,ACCACGTC,0.363
6,ACGAGCAG,-0.0309
7,GAGCAGGA,-0.112
8,ATGACAAA,0.154
9,GTCTGCAC,-0.118
10,CGTAAGAC,0.4
11,ACTGCGTC,0.284
12,GACACTGC,-0.0761
13,GTGGCGTA,0.325
14,CACGTCGA,0.278
15,AGTCGTAT,0.0845
16,AGGCACGA,0.0425
17,ACGTGTTG,0.426
18,AGGTGACC,-0.0978
19,TACGTTCA,0.374
20,ATGTATGA,0.288
21,AAACGTCT,0.341
22,CTCCGTAA,0.0488
23,GGCCATCA,-0.165
24,ACGTTCTG,0.256
25,CACTCCTC,-0.168

row,Sequence,PBM E-score
1,AATCAGGT,0.113
2,CACTACCA,-0.029
3,AAACGTAG,0.393
4,CGTACGTA,0.474
5,GTACGGCA,0.0279
6,GTAGTTGA,0.173
7,ATGTCATC,0.389
8,ACGCGTCA,0.436
9,CGTGCAAG,0.0462
10,AACAGAGG,-0.205
11,AGCACGTC,0.309
12,CTACGTAG,0.449
13,AGTCACAG,-0.0124
14,ATGTGAGC,-0.00412
15,CGGTGACA,-0.0125
16,CACTTACA,0.164
17,AAATGGTG,0.0316
18,AACGCAAT,0.38
19,ATTTTACG,0.383
20,AAACGCAT,0.0801
21,CGTTATGA,0.267
22,ACCAAGCT,0.0443
23,GCGGACGC,-0.0227
24,GCATAAAC,0.166
25,CATTACAC,0.198

row,Sequence,PBM E-score
1,ACGTATAA,0.457
2,AACCGCGC,-0.0849
3,AACGTTCT,0.167
4,CCGTCAGG,-0.0861
5,CCCTGGCA,-0.34
6,ACGGTAGG,-0.189
7,ATACGCAT,0.375
8,ACCGTCAT,0.378
9,CCTCACCC,-0.148
10,CAGGCAGC,-0.349
11,ACCCGAGC,-0.224
12,GACGTAAC,0.467
13,TCGCTTAA,-0.0032
14,AACACGTA,0.459
15,ACTCGTCC,0.0764
16,AGGTTGCA,0.0863
17,TGAATGAA,0.197
18,CGCGGAAC,-0.165
19,CATCCTAA,0.173
20,AACCCAAG,-0.00525
21,CATGACGG,0.326
22,TCGAGTCA,-0.00474
23,ACCGCCTC,-0.312
24,GACGCAAA,0.347
25,ATAATACG,0.376

row,Sequence,PBM E-score
1,CCCTGAGC,-0.145
2,GCGTAAGC,0.294
3,ACCACGTA,0.441
4,AATCTCAC,-0.0325
5,CCGTAAAC,0.104
6,GACCTAGA,0.0106
7,GTACGGAA,-0.00063
8,CGCAGATA,-0.00801
9,ATACGTGC,0.406
10,GAACGTCA,0.456
11,CATCGTCA,0.395
12,AAAGTAAA,0.0553
13,CTAACGTA,0.374
14,CGTCGTCA,0.362
15,CCTACCGA,-0.168
16,GCGTACGC,0.269
17,GTACATTA,0.295
18,TCCGTAGA,-0.15
19,CAATGACC,0.0293
20,ACGTTTAT,0.388
21,GATACGTA,0.48
22,GAGATGAC,0.254
23,ACGTCAAA,0.447
24,CATAGAAC,-0.15
25,ATACGCGA,0.281

row,Sequence,PBM E-score
1,GCCGTACC,-0.175
2,GACACTTA,-0.00276
3,GTAATGGA,0.402
4,GCGTAGAC,0.0511
5,ACGCCATA,0.393
6,CACTGTCG,-0.11
7,AACGTAGC,0.349
8,ATACGTTA,0.436
9,ACACGTTG,0.188
10,ACCCATAA,-0.118
11,AACACGTT,0.313
12,CCGCCCTC,-0.23
13,CACCAATG,0.00918
14,GCACGCAA,0.252
15,ATATTACC,0.251
16,ATAACGAA,0.268
17,GCGGTCTA,0.0211
18,AGGTCAAG,-0.193
19,CCGCCATA,-0.182
20,AGATTTCG,0.114
21,CCGCTCCG,-0.269
22,AGACTCAC,-0.129
23,CTCAGTTA,-0.0515
24,CTCGCAAG,0.0771
25,ACACGAAT,0.233

row,Sequence,PBM E-score
1,ACGAAGGG,0.129
2,CGTAACTC,0.331
3,CTGAATAC,0.15
4,CGCATACC,0.0198
5,AACGCATA,0.219
6,AGGGCAAT,-0.231
7,CAACAACC,-0.0035
8,AACGTCGA,0.281
9,CGTGACAA,0.188
10,CAGGCCCC,-0.271
11,CTGATCCC,-0.269
12,AATCGTTA,0.23
13,CCACGTCC,0.109
14,GCGTCGAC,0.0596
15,TCGTGAAA,0.0383
16,GAAACGTA,0.398
17,GCGTCACA,0.406
18,CGTAATAA,0.434
19,AGTCAATC,0.017
20,ACGGACTA,0.0518
21,ATGATGAG,0.275
22,AGCTAGTG,-0.00092
23,CATCTCGC,-0.129
24,GCACGTTA,0.274
25,ACCCACGC,-0.0576

row,Sequence,PBM E-score
1,GGTAACGA,0.0123
2,GTGCGCAA,0.114
3,ACCATACT,-0.0266
4,CCGTAGCA,-0.064
5,AAGTAGAT,-0.00622
6,AGTCAACG,0.0691
7,AATAACGG,0.138
8,GACACGGC,-0.0578
9,ATACCTGC,-0.102
10,GACCAACA,0.17
11,TAGTATAA,0.24
12,GAAGCTTC,-0.375
13,CTAACCAG,-0.0782
14,TACACGAA,0.251
15,TCGGCTCA,-0.111
16,AGTAGGAA,-0.0265
17,CACGTGAG,0.344
18,ATACGCCC,-0.0909
19,CACACGCG,0.104
20,TAGGCTCA,-0.19
21,CACACAAA,0.114
22,ACGTATAC,0.463
23,AAGGATCC,-0.254
24,CGTCAGTC,0.375
25,GTGACGAA,0.446

row,Sequence,PBM E-score
1,CCCACGCC,-0.127
2,ATGACGGG,0.338
3,ATGTGTGG,-0.144
4,TGACGCCA,0.453
5,ACGTAGCT,0.444
6,CATTTGTC,0.0524
7,CCTAGGCA,-0.257
8,GGACGTCC,-0.151
9,CGTAACAG,0.374
10,ACGACGAA,0.25
11,CAATTACA,0.167
12,CAATTACG,0.455
13,AGCGGTTG,-0.0753
14,GCCAGCAA,-0.205
15,CATTACCC,-0.0584
16,AATTACAC,0.0946
17,CAACGTTA,0.257
18,GATGACAC,0.257
19,AAACCGAG,-0.175
20,GACACGCA,0.284
21,CTACGTTA,0.406
22,AGGAACAT,0.176
23,CGACCGCA,-0.266
24,AATATGAG,0.146
25,ATACGACA,0.363

row,Sequence,PBM E-score
1,GCGTATCA,0.131
2,AATAGCCA,0.204
3,CGATTGGA,-0.0798
4,ACACACGT,0.433
5,AGCTATAT,0.172
6,CTTGAAGA,-0.132
7,CGTACGTC,0.45
8,AGAGCAGC,-0.173
9,AGATGCAC,-0.0198
10,GTTCTTTA,0.175
11,TCGTCACA,0.379
12,AGCATAGA,-0.0737
13,CGTGACGA,0.411
14,ACACGTCT,0.292
15,GCAACCCC,-0.249
16,CTTCGTCC,-0.226
17,GGGACGTA,0.319
18,ACTTAGTC,-0.15
19,AATATGAT,0.254
